For 39 compounds, outcome and AC50 results are on record in PubChem BioAssay (EPA / NIEHS).

Values joined by “and” are separate entries in the source; they are usually repeats but may differ in a detail not shown here. Identical values can stand only once. Some compounds were tested as several samples or in several runs, with calls that do not always agree. Active and inactive are the calls of the source. Rule for the calls: active = hit-call score of the fitted dose curve at least 0.9, where 1 is the maximum; inactive = score below 0.9.

E-selectin (Homo sapiens), sequence (P16581 whole entry, looked up): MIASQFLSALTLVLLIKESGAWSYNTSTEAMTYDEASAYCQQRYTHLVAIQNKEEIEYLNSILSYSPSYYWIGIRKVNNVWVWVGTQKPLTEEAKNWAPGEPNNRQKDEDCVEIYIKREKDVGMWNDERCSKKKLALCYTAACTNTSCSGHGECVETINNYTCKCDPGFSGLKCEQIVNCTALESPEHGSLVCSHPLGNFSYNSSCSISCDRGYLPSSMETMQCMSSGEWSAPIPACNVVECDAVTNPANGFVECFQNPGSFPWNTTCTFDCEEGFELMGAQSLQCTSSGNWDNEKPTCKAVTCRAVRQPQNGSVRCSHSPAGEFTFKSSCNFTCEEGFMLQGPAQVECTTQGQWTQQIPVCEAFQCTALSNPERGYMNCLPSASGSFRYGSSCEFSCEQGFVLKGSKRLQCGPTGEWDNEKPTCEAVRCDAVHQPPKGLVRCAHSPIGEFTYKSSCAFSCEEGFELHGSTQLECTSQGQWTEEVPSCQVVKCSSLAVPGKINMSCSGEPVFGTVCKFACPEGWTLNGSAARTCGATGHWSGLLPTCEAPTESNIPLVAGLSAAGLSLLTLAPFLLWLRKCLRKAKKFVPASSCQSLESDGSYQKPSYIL

Read-out in the assay: E-selectin (Homo sapiens) (UniProt P16581)
Description: BSK_LPS_Eselectin: BioMAP Diversity Plus: LPS Assay for Eselectin Biomarker Activity (AID 2283077). As to conditions: primary human HUVEC with PBMC; actives raise or lower the signal. As to the method: BSK_LPS is a cell-based, multiplexed-readout assay that uses umbilical vein endothelium and peripheral blood mononuclear cells, a human vascular primary cell co-culture, with measurements taken at 24 hours after chemical dosing in a 96-well plate.BSK_LPS_Eselectin is an assay component measured in the BSK_LPS assay. It measures E-selectin antibody related to regulation of gene expression using ELISA technology.Data from the assay component BSK_LPS_Eselectin was analyzed into 1 assay endpoint. This assay endpoint, BSK_LPS_Eselectin, was analyzed with bidirectional fitting relative to DMSO as the negative control and baseline of activity. Using a type of binding reporter, gain or loss-of-signal activity can be used to understand changes in the signaling as they relate to the gene SELE. Furthermore, this assay endpoint can be referred to as a primary readout, because this assay has produced multiple assay endpoints where this one serves a signaling function. To generalize the intended target to other relatable targets, this assay endpoint is annotated to the cell adhesion molecules intended target family, where the subfamily is selectins.
The levels of cell surface (or secreted, indicated by the prefix "s") biomarker endpoints were measured by ELISA. Overt cytotoxicity to cells in confluent adherent cultures (all systems other than the BT system) was assessed by measuring total protein levels using sulforhodamine B (SRB) staining in parallel cultures at the time of biomarker measurements, indicated as SRB endpoints. For proliferation assays for adherent cell types, individual cell types are cultured at sub-confluence and relative cell numbers quantified by SRB staining at time points optimized for each system (48 h: 3C and CASM3C systems; 72 h: BT and HDF3CGF systems; 96 h: SAg system). SRB was performed by staining cells with 0.1% SRB after fixation with 10% TCA and reading wells at 560 nm.Viability and proliferation of PBMC (T cells) was quantified by Alamar Blue reduction for the SAg and BT systems. For PBMC viability (referred to as PBMC Cytotoxicity within the assay endpoint names), cells were plated (75,000/well in a 96-well plate) and then chemical samples added for 1 h before addition of activators, SEB and TSST-1 (20 ng/mL final concentration each). Cells were incubated for 90 h. Then, Alamar Blue (20 uL/well) (Invitrogen, Cat DAL1100) was added for 6 h, and the plates were read with a fluorescence microplate reader at 546/580 nm (excitation/emission). For PBMC proliferation, cells were plated and activated as above but incubated for only 16 h prior to addition of Alamar Blue. Plates were read after 6 h.
As to `C1CNCCN1`, the result was inactive.
As to `Nc1cccc(N)n1`, the result was inactive.
On to `c1ccc2c(c1)[nH]c1ccccc12`, for which the result was inactive.
`CC(C)C(=O)OCCc1ccccc1`: the result was inactive.
For `CC=C(C)C(C)=O`, the outcome was inactive.
As for `C[N+](C)(C)CCCNS(=O)(=O)C(F)(F)C(F)(F)C(F)(F)C(F)(F)C(F)(F)C(F)(F)C(F)(F)C(F)(F)F`, the AC50 is 48.1 µM (active) and the result was inactive.
On to `C=C(C)C(=O)OCCCCCCCCCCCC`, for which the outcome was inactive.
For `CCCC(C)C(=O)OCC` (stereo not given), the result was inactive.
Still for that read-out and setting: for `c1ccc2sc(SSN3CCOCC3)nc2c1` the value was “inactive”; for `Fc1ccc(Br)cc1`, “inactive”; for `CC(C)CCCCCOC(=O)CS`, “inactive”.
`O=C(Oc1ccccc1)c1ccccc1C(=O)Oc1ccccc1`: the outcome was inactive.
Turning to `CCOC(=O)/C=C\C(=O)OCC`, the outcome was inactive.
Turning to `CC/C=C\CCOC(=O)c1ccccc1O`, the half-maximal activity concentration (AC50) is 38.1 µM (active).
Regarding `O=C(O)C(F)(F)C(F)(F)C(F)(F)C(F)(F)C(=O)O`, the result was inactive.
Consider `CCCCCCCCC(CO)CCCCCC` (stereo not given), for which the result was inactive.
Take `CCCCC1C(=O)N(c2ccccc2)N(c2ccccc2)C1=O`: the result was inactive.
On the same count and under the same terms, for `CC=C(C)C=CC=C(C)C` the value was “inactive”; for `Clc1cc(Cl)c(Cl)c(Cl)c1Cl`, “inactive”.
As for `C=CC(=O)OCC(C)OCC(C)OCC(C)OC(=O)C=C` (stereo not given), the AC50 was 9.34 µM (active).
For `CCC1(C)C(=O)N(Cl)C(=O)N1Cl` (stereo not given), the result was inactive.
Consider `Oc1c(Cl)cc(Cl)c(Cl)c1Cl`, for which the half-maximal activity concentration (AC50) is 30.7 µM (active).
As to `COc1ccc(C(=O)/C(Br)=C\C(=O)O)cc1`, the AC50 was 25.3 µM (active) and 30.3 µM (active).
With `Cc1c(O)cccc1O`, the result was inactive.
On the same count and under the same terms, to `CC(c1cc(C(C)(C)C)cc(C(C)(C)C)c1O)c1cc(C(C)(C)C)cc(C(C)(C)C)c1O` belongs “inactive”; to `CC(C)[N+](C)(CCOC(=O)C1c2ccccc2Oc2ccccc21)C(C)C`, “inactive”; to `CCCCCC1=CCCC1=O`, “inactive”.
Regarding `CCN1CN(CC)CN(CC)C1`, the outcome was inactive.
Consider `CC1=CC=C(C(C)C)CC1`, for which the outcome was inactive.
Still for that read-out and setting: to `CC1(C)CC(O)CC(C)(C)N1[O]` belongs “inactive”.
With `CCCCCCC=O`, the result was inactive.
Regarding `CCCCCCOC(=O)CCCCC(=O)OCCCCCC`, the outcome was inactive.
In the case of `CC/C=C\C/C=C\C/C=C\CCCCCCCC(=O)OC`, the concentration at half-maximal activity (AC50) is 30.1 µM (active).
Turning to `CCOC(=O)C1=NOC(c2ccccc2)(c2ccccc2)C1`, the outcome was inactive.
In the case of `O=C(Cl)c1c(Cl)c(Cl)c(C(=O)Cl)c(Cl)c1Cl`, the outcome was inactive.
In the case of `CCCCCCCO`, the result was inactive.
On to `C=CC(=O)OCCCCCCCC(C)C`, for which the result was inactive.
`O=C1CCCCCCCCCCC1`: the outcome was inactive.
Still for that read-out and setting: for `O=C1CCCCCCCCCCCN1` the value was “inactive”.

As usually defined, the AC50 is the concentration giving half of the maximal activity seen.
